Drawing on PubChem BioAssay AID2669 (National Center for Advancing Translational Sciences (NCATS), 2010), this text covers Potency for 23 molecules.

Structures are written as SMILES. “And” between values parts separate entries of the source, which are not always exact repeats. Identical values can stand only once. Records with an inconclusive call do not appear. The source made the active and inactive calls. Calls come from the whole dose curve; as a rule, active = well fitted inhibition curve with a large enough effect; inconclusive = small, poorly fitted or top-dose-only effect, or effect the other way; inactive = flat fitted curve, though single readings scatter.

A short description of the experiment: qHTS Assay Multiplex Screening to Identify Dual Action Probes in a Cell Model of Huntington: Cytoprotection (Protease relase). Particulars: PC12 HttQ103 cells, Cytotox-Glo protease release, 40 h; series mostly up to 46.1 µM. The method, boiled down: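 Inducible PC12 line expressing HTT exon 1 (Q103)-GFP, induced with 100 nM tebufenozide (final) and treated with compounds. Cytoprotection read as released protease activity by Cytotox-Glo luminescence.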
Regarding `Cn1nnnc1Sc1ncnc2scc(-c3cccc(C(F)(F)F)c3)c12`, the Potency is 14.1 µM (active).

Turning to `Cn1nnnc1Sc1ncnc2scc(-c3ccsc3)c12`, the Potency was 7.94 µM (active).

`COc1ccc2cc3cc(C(=O)N4CCN(c5ccccc5)CC4)oc3nc2c1`: the Potency is 2.24 µM (active).

With `COc1ccc(CNC(=O)CN(C(=O)CCC(=O)Nc2ccccn2)c2ccccc2OC)cc1`, the Potency entry is “inactive”.

In the case of `COc1ccc(C)cc1NC(=O)C(Sc1nnnn1C)c1ccccc1` (stereo not drawn), the Potency entry was “inactive”.

In the case of `Cc1cc(C)n(S(=O)(=O)/C=C/c2ccccc2)n1`, the Potency result is “inactive”.

Turning to `Cn1nnnc1Sc1ncnc2scc(-c3ccccc3Br)c12`, the Potency is 14.1 µM (active).

For the molecule `Cc1cccc(-c2csc3ncnc(Sc4nnnn4C)c23)c1`, the Potency was 14.1 µM (active).

With `O=C(Nc1nc(-c2ccc(-c3ccccc3)cc2)cs1)C1CCCO1` (stereo not drawn), the Potency was 11.2 µM (active).

Consider `Cn1nnnc1Sc1ncnc2scc(-c3ccc(F)cc3)c12`, for which the Potency is 15.8 µM (active).

With `Cn1nnnc1Sc1ncnc2scc(-c3ccc4c(c3)OCO4)c12`, the Potency is 10 µM (active).

Turning to `Cc1csc(N/N=C/c2ccc(O)c([N+](=O)[O-])c2)n1`, the Potency is 1.78 µM (active).

Consider `COc1ccccc1-n1nnnc1S(=O)(=O)Cc1ccc(Cl)cc1`, for which the Potency was 14.1 µM (active).

`CCOC(=O)c1sc2nc(N3CCOCC3)c3c(c2c1N)CCN(C)C3`: the Potency entry is “inactive”.

On to `Cn1nnnc1Sc1ncnc2scc(-c3ccccc3)c12`, for which the Potency is 2.82 µM (active) and 7.94 µM (active).

`CC(C(=O)O)c1ccc(CC2CCCC2=O)cc1` (stereo not drawn): the Potency result is “inactive”.

In the case of `COc1cc2nc(N3CCN(C(=O)C4CCCO4)CC3)nc(N)c2cc1OC` (stereo not drawn), the Potency is 4.47 µM (active).

In the case of `Fc1ccc(N2CCN(c3ncnc4nc[nH]c34)CC2)cc1`, the Potency was 4.47 µM (active).

For `Cn1nnnc1Sc1ncnc2scc(-c3ccc([N+](=O)[O-])cc3)c12`, the Potency is 8.91 µM (active).

As for `CC(=O)c1cccc(-c2csc3ncnc(Sc4nnnn4C)c23)c1`, the Potency is 7.08 µM (active).

For `Cc1cc(NC(=O)CCS(=O)(=O)c2nc(-c3ccccc3)cc(C(F)(F)F)n2)no1`, the Potency result was “inactive”.

Consider `Cc1ccc(S(=O)(=O)CCc2nc3ccccc3n2CCC#N)cc1`, for which the Potency is 25.1 µM (active).

Consider `Cn1nnnc1Sc1ncnc2scc(-c3cnc(N)nc3)c12`, for which the Potency is 11.2 µM (active).
